Source: PubChem BioAssay (Tox21)
Where “and” joins values, the source holds several entries; their conditions need not be identical. Equal values may be shown once. Inconclusive results are not listed. A call without a number means that no potency is given here. The source holds several records for some structures; these can differ, active in one and inactive in another. Calls of active or inactive are those of the source. Calls come from the whole dose curve; as a rule, active = well fitted curve in the direction sought with a large enough effect in the repeat runs; inconclusive = weak or mixed curves; inactive = no such curve, though single readings can be large; an effect the other way counts as inactive or inconclusive.

Experiments:
[1] = A CellTox Green Cytotoxicity Assay to monitor cytotoxicity in HEK293 cells - 40 hour (AID 1224871); note: nearly all actives have a fitted effect of over 45% in size; note: potency is the fitted concentration of half-maximal effect
How it was run: (§1)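 Homogeneous no-lysis format: HEK293 cell suspension mixed with CellTox Green reagent, seeded, incubated 5 h at 37 C/5% CO2, then dosed by pintool with compound in DMSO.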

[2] = qHTS RealTime-Glo MT Cell Viability Assay in HEK293 cells - 16 hour (AID 1224872); note: top concentration of the series differs between compounds; nearly all actives have a fitted effect of over 50% in size
How it was run: (§2)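 Assay medium contained NanoLuc luciferase plus cell-permeant prosubstrate, added with HEK293 cells at 600 cells/well. After 5 h at 37 C/5% CO2 compounds were added; plates stayed at 37 C for 40 h with serial luminescence reads.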

[3] = qHTS RealTime-Glo MT Cell Viability Assay in HEK293 cells - 40 hour (AID 1224874); settings: RealTime-Glo luminescence; max response: stronger effect = lower value; note: nearly all actives have a fitted effect of over 50% in size
How it was run: (§3)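 Measured as luminescence from the same continuously cultured HEK293 wells at successive time points (0, 8, 16, 24, 32, 40 h) after compound addition. Reagent present from seeding; dosing at 5 h; incubation 37 C.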

[4] = A CellTox Green Cytotoxicity Assay to monitor cytotoxicity in HEK293 cells - 24 hour (AID 1224875); note: series mostly up to about 77 µM; nearly all actives have a fitted effect of over 45% in size
How it was run: as §1

[5] = A CellTox Green Cytotoxicity Assay to monitor cytotoxicity in HepG2 cells - 16 hour (AID 1224876); note: nearly all actives have a fitted effect of over 45% in size; note: potency is the fitted concentration of half-maximal effect
How it was run: (§4)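 Fluorescent DNA-binding dye, 600 HepG2 cells/well, 5 h preincubation then compound in DMSO; same plates read at 0–40 h, 37 C.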

[6] = qHTS RealTime-Glo MT Cell Viability Assay in HepG2 cells - 32 hour (AID 1224877); note: nearly all actives have a fitted effect of over 55% in size
How it was run: (§5)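 qHTS, HepG2, 600 cells/well, RealTime-Glo (NanoLuc + prosubstrate) added with cells; 5 h preincubation; DMSO compound addition; 37 C; luminescence at 0/8/16/24/32/40 h.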

[7] = A CellTox Green Cytotoxicity Assay to monitor cytotoxicity in HepG2 cells - 24 hour (AID 1224878); note: nearly all actives have a fitted effect of over 45% in size; note: potency is the fitted concentration of half-maximal effect
How it was run: as §4

[8] = A CellTox Green Cytotoxicity Assay to monitor cytotoxicity in HepG2 cells - 40 hour (AID 1224879); note: nearly all actives have a fitted effect of over 40% in size; note: potency is the fitted concentration of half-maximal effect
How it was run: as §4

[9] = qHTS RealTime-Glo MT Cell Viability Assay in HEK293 cells - 0 hour (AID 1224880)
How it was run: as §3

[10] = A CellTox Green Cytotoxicity Assay to monitor cytotoxicity in HEK293 cells - 32 hour (AID 1224881); note: nearly all actives have a fitted effect of over 40% in size
How it was run: as §1

[11] = A CellTox Green Cytotoxicity Assay to monitor cytotoxicity in HepG2 cells - 0 hour (AID 1224882); note: nearly all actives have a fitted effect of over 35% in size; note: potency is the fitted concentration of half-maximal effect
How it was run: as §4

[12] = A CellTox Green Cytotoxicity Assay to monitor cytotoxicity in HepG2 cells - 32 hour (AID 1224883); note: nearly all actives have a fitted effect of over 50% in size
How it was run: as §4

[13] = A CellTox Green Cytotoxicity Assay to monitor cytotoxicity in HEK293 cells - 8 hour (AID 1224884); note: nearly all actives have a fitted effect of over 35% in size; note: potency is the fitted concentration of half-maximal effect
How it was run: as §1

[14] = qHTS RealTime-Glo MT Cell Viability Assay in HepG2 cells - 16 hour (AID 1224885); note: nearly all actives have a fitted effect of over 50% in size
How it was run: as §5

[15] = qHTS RealTime-Glo MT Cell Viability Assay in HEK293 cells - 24 hour (AID 1224886)
How it was run: as §2

[16] = qHTS RealTime-Glo MT Cell Viability Assay in HEK293 cells - 8 hour (AID 1224887)
How it was run: as §3

[17] = A CellTox Green Cytotoxicity Assay to monitor cytotoxicity in HEK293 cells - 16 hour (AID 1224888); note: nearly all actives have a fitted effect of over 35% in size
How it was run: as §1

[18] = qHTS RealTime-Glo MT Cell Viability Assay in HepG2 cells - 0 hour (AID 1224889); note: nearly all actives have a fitted effect of over 50% in size
How it was run: as §5

[19] = A CellTox Green Cytotoxicity Assay to monitor cytotoxicity in HepG2 cells - 8 hour (AID 1224890); note: nearly all actives have a fitted effect of over 45% in size; note: potency is the fitted concentration of half-maximal effect
How it was run: as §4

[20] = qHTS RealTime-Glo MT Cell Viability Assay in HepG2 cells - 8 hour (AID 1224873); note: nearly all actives have a fitted effect of over 55% in size
How it was run: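 HepG2 cells mixed with RealTime-Glo MT reagents (NanoLuc plus cell-permeant prosubstrate) were seeded at 600 cells/well, incubated 5 h at 37 C/5% CO2, then pinned with compounds in DMSO; nonlytic luminescence tracked viability during 40 h treatment.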

COC(=O)c1ccc(C)cc1
Potency [1]: inactive | Potency [2]: inactive | max response [3]: 1.02% (inactive) and 6.36% (inactive) | Potency [4]: inactive | Potency [5]: inactive | Potency [6]: inactive | Potency [7]: inactive | Potency [8]: inactive | Potency [9]: inactive | Potency [10]: inactive | Potency [11]: inactive | Potency [12]: inactive | Potency [13]: inactive | Potency [14]: inactive | Potency [15]: inactive | Potency [16]: inactive | Potency [17]: inactive | Potency [18]: inactive | Potency [19]: inactive

CC(=O)[C@H]1CC[C@H]2[C@@H]3CC=C4C[C@@H](O)CC[C@]4(C)[C@H]3CC[C@]12C
Potency [1]: inactive | Potency [2]: inactive | Potency [20]: inactive | max response [3]: -23.7% (inactive) | Potency [4]: inactive | Potency [5]: inactive | Potency [6]: inactive | Potency [7]: inactive | Potency [8]: inactive | Potency [9]: inactive | Potency [13]: inactive | Potency [15]: inactive | Potency [17]: inactive | Potency [18]: inactive | Potency [19]: inactive

CCC(Cc1c(I)cc(I)c(N)c1I)C(=O)O (centres undefined)
Potency [1]: inactive | Potency [2]: inactive | max response [3]: 3.1% (inactive) and 8.35% (inactive) | Potency [4]: inactive | Potency [5]: inactive | Potency [6]: inactive | Potency [7]: inactive | Potency [8]: inactive | Potency [9]: inactive | Potency [10]: inactive | Potency [11]: inactive | Potency [12]: inactive | Potency [13]: inactive | Potency [14]: inactive | Potency [15]: inactive | Potency [17]: inactive | Potency [18]: inactive | Potency [19]: inactive

c1ccc2c(c1)ccc1ncccc12
Potency [1]: inactive | Potency [2]: inactive | Potency [20]: inactive | max response [3]: -12% (inactive) and -17.1% (inactive) | Potency [4]: inactive | Potency [5]: inactive | Potency [6]: inactive | Potency [7]: inactive | Potency [8]: inactive | Potency [9]: inactive | Potency [11]: inactive | Potency [12]: inactive | Potency [13]: inactive | Potency [14]: inactive | Potency [15]: inactive | Potency [17]: inactive | Potency [18]: inactive | Potency [19]: inactive

c1ccc2c(c1)ccc1cc3c(ccc4ccccc43)cc12
Potency [1]: inactive | Potency [2]: inactive | Potency [20]: inactive | max response [3]: 16% (inactive) and 7.61% (inactive) | Potency [4]: inactive | Potency [5]: inactive | Potency [6]: inactive | Potency [7]: inactive | Potency [8]: 4.32 µM (active) and 1.22 µM (active) | Potency [9]: inactive | Potency [11]: inactive | Potency [13]: inactive | Potency [14]: inactive | Potency [15]: inactive | Potency [16]: inactive | Potency [17]: inactive | Potency [18]: inactive | Potency [19]: inactive

c1ccc2cc3ccccc3cc2c1
Potency [1]: inactive | Potency [2]: inactive | Potency [20]: inactive | max response [3]: 1.77% (inactive) and 23.2% (inactive) | Potency [4]: inactive | Potency [5]: inactive | Potency [6]: inactive | Potency [7]: inactive | Potency [8]: inactive | Potency [9]: inactive | Potency [13]: inactive | Potency [15]: inactive | Potency [16]: inactive | Potency [17]: inactive | Potency [18]: inactive | Potency [19]: inactive

COc1cc([C@H]2Oc3cc([C@H]4Oc5cc(O)cc(O)c5C(=O)[C@@H]4O)ccc3O[C@@H]2CO)ccc1O
Potency [1]: inactive and 16.9 µM (active) | Potency [2]: inactive | Potency [20]: inactive | max response [3]: -16.5% (inactive) | Potency [5]: inactive and 21.3 µM (active) | Potency [6]: inactive | Potency [7]: inactive and 21.3 µM (active) | Potency [8]: inactive and 21.3 µM (active) | Potency [9]: inactive | Potency [11]: inactive and 21.3 µM (active) | Potency [13]: inactive and 16.9 µM (active) | Potency [14]: inactive | Potency [15]: inactive | Potency [16]: inactive | Potency [18]: inactive | Potency [19]: inactive and 23.9 µM (active)

CCCCCC=O
Potency [1]: inactive | Potency [2]: inactive | Potency [20]: inactive | max response [3]: -0.468% (inactive) and 7.09% (inactive) | Potency [4]: inactive | Potency [5]: inactive | Potency [6]: inactive | Potency [7]: inactive | Potency [8]: inactive | Potency [9]: inactive | Potency [11]: inactive | Potency [13]: inactive | Potency [14]: inactive | Potency [15]: inactive | Potency [16]: inactive | Potency [17]: inactive | Potency [18]: inactive | Potency [19]: inactive

CCC/C=C/C=O
Potency [1]: inactive | Potency [2]: inactive | max response [3]: -4.27% (inactive) and 1.77% (inactive) | Potency [4]: inactive | Potency [5]: inactive | Potency [6]: inactive | Potency [7]: inactive | Potency [8]: inactive | Potency [9]: inactive | Potency [10]: inactive | Potency [11]: inactive | Potency [12]: inactive | Potency [13]: inactive | Potency [14]: inactive | Potency [15]: inactive | Potency [16]: inactive | Potency [17]: inactive | Potency [18]: inactive | Potency [19]: inactive

FC(F)(F)C(Cl)Br (centres undefined)
Potency [1]: inactive | Potency [2]: inactive | max response [3]: -4.81% (inactive) and 5.64% (inactive) | Potency [4]: inactive | Potency [5]: inactive | Potency [6]: inactive | Potency [7]: inactive | Potency [8]: inactive | Potency [9]: inactive | Potency [10]: inactive | Potency [11]: inactive | Potency [12]: inactive | Potency [13]: inactive | Potency [14]: inactive | Potency [15]: inactive | Potency [16]: inactive | Potency [17]: inactive | Potency [18]: inactive | Potency [19]: inactive

C=C[Si](OCCOC)(OCCOC)OCCOC
Potency [1]: inactive | Potency [2]: inactive | Potency [20]: inactive | max response [3]: 5.17% (inactive) and 4.57% (inactive) | Potency [4]: inactive | Potency [5]: inactive | Potency [6]: inactive | Potency [7]: inactive | Potency [8]: inactive | Potency [9]: inactive | Potency [11]: inactive | Potency [12]: inactive | Potency [13]: inactive | Potency [14]: inactive | Potency [15]: inactive | Potency [16]: inactive | Potency [17]: inactive | Potency [18]: inactive | Potency [19]: inactive

NCCS(=O)(=O)O
Potency [1]: inactive | Potency [2]: inactive | max response [3]: 13.2% (inactive) and 2.94% (inactive) | Potency [4]: inactive | Potency [5]: inactive | Potency [6]: inactive | Potency [7]: inactive | Potency [8]: inactive | Potency [9]: inactive | Potency [10]: inactive | Potency [11]: inactive | Potency [12]: inactive | Potency [13]: inactive | Potency [14]: inactive | Potency [15]: inactive | Potency [16]: inactive | Potency [17]: inactive | Potency [18]: inactive | Potency [19]: inactive
